Screen size: about 2,100 compounds; about 1,100 (52%) were called active. Another 27% or so got no clear call; they are omitted. The call rests on the fitted dose curve; in most records, active means well fitted inhibition curve with a large enough effect; inconclusive means small, poorly fitted or top-dose-only effect; inactive means no such curve, though single readings can be large or run the other way. The set was probably picked from earlier hits. The list shows a part of the results.
Potency means the concentration at half of the fitted maximal effect.

The target of the assay is DNA dC->dU-editing enzyme APOBEC-3G (Homo sapiens) (UniProt Q9HC16). Put plainly: qHTS for inhibitors of Vif-A3G interactions: Cherry picks counterscreen.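 Further: hits raise yellow fluorescence by blocking Vif-driven A3G-eYFP degradation; nearly all actives have a fitted effect of over 70% in size.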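 On max response: max response given as percent of control signal.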 The note with it: HeLa A3G-eYFP + Vif (tagged APOBEC3G with the HIV-1 protein that degrades it), eYFP fluorescence, 24 h. The method, boiled down: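 HeLa cells stably expressing A3G-eYFP and Vif were treated for 24 h at 37 deg C with compounds at several concentrations; yellow fluorescence (Ex 488 nm, Em 500-530 nm) read by Acumen Explorer, MG132 as positive control.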
Chain of DNA dC->dU-editing enzyme APOBEC-3G (Homo sapiens) (Q9HC16 whole entry, looked up): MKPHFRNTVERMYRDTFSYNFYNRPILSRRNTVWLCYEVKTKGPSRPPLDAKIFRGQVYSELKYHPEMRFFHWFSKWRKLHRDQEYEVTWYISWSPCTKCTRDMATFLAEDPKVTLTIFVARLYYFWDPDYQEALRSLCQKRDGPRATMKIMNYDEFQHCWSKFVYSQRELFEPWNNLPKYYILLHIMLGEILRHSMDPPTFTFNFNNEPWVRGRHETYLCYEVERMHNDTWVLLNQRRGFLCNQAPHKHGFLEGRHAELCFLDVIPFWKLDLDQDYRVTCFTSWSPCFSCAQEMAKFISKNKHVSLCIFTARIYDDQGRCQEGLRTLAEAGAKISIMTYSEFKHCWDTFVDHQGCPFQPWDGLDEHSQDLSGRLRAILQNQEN
Background: Quantitative high-throughput screening tests each substance at several concentrations.
For the compound `CCSc1nnc(-c2sc3nnc(-c4ccccc4)c(-c4ccccc4)c3c2N)o1`, the Potency is 4.61 µM (active). As to `Nc1c(C(=O)c2ccccc2)sc2snc(SCC(=O)c3ccccc3)c12`, the Potency was 14 µM (active). Consider `C=CCN1C(=O)/C(=C2/Sc3ccc(OC)cc3N2C)SC1=Nc1cccc(O)c1`, for which the Potency was 18.4 µM (active). In the case of `Cc1cc(C)c[n+](-c2nc3ccccc3nc2[N-]S(=O)(=O)c2ccc(Br)s2)c1`, the Potency was 23.1 µM (active).

`N#CCSc1ccccc1NC(=O)COc1ccc(-c2nnco2)cc1`: the Potency is 12.5 µM (active).

Regarding `Clc1ccccc1C1CC(c2ccccc2)=Nc2ccccc2N1` (configuration not stated), the max response is -7.91% (inactive).

With `COc1ccc2nc(NC(=S)NC(=O)c3ccco3)sc2c1`, the max response is -0.487% (inactive). For the compound `CN(/N=C/c1ccc(-c2ccc([N+](=O)[O-])cc2)o1)c1ccccc1`, the Potency is 1.16 µM (active). The same measure, in the same setting: for `O=C(N/N=C/c1cccs1)c1n[nH]c2c1CCC2` the value was 4.44 µM (active). On to `CC1=C/C(=C\C=C(C#N)C#N)N(C)c2ccccc21`, for which the Potency was 2.06 µM (active). For the compound `COc1ccc(N=Cc2c(O)n(-c3cccc(C)n3)c(=O)c3ccccc23)c(OC)c1`, the Potency was 6.51 µM (active). On to `COc1ccc(/C=C2\CN(Cc3ccccc3)C/C(=C\c3ccc(OC)c(O)c3)C2=O)cc1O`, for which the Potency was 6.27 µM (active). Take `Cc1nc(NC(=O)/C=C/c2ccco2)sc1C`: the Potency is 6.27 µM (active). Consider `COc1ccc(COc2cc(-c3cccc(OC)c3)nc3ccc(NC(=O)C(C)C)cc23)cc1`, for which the Potency is 4.98 µM (active).

For the compound `COc1ccccc1/C=N/NC(=O)c1cc2c(OC)c(OC)ccc2[nH]1`, the Potency is 5.59 µM (active).

With `O=C(N/N=C/c1ccc(Cl)cc1)c1cc(-c2cccnc2)nc2ccccc12`, the Potency was 2.5 µM (active).

Consider `COc1cc(/C=C2\SC(=Nc3cccnc3)NC2=O)cc(OC)c1OC`, for which the max response was -29.3% (inactive). For the compound `CCSc1nc2ccccc2n1C(=O)/C=C/c1ccc(OC)c(OC)c1`, the Potency is 4.98 µM (active). Regarding `CCC(=O)NC(c1ccc(OC)cc1)c1c(O)ccc2ccccc12` (configuration not stated), the Potency was 9.94 µM (active). Consider `CCCN1CCc2c(sc(NC(=O)c3ccc(S(=O)(=O)N(C)c4ccccc4)cc3)c2C(=O)NC)C1`, for which the Potency is 18.4 µM (active). Turning to `Cc1ccc(Cn2c(SCc3ccc(C(=O)NC4CCCC4)cc3)nc3ccncc32)cc1`, the max response was -1.29% (inactive). `O=C(NC1CC1)c1cccc2c1C(=O)c1ccc(N3CCC(Cc4ccccc4)CC3)cc1S2(=O)=O`: the Potency was 20.6 µM (active).

With `O=C(NCc1ccc2c(c1)OCO2)c1cc([N+](=O)[O-])ccc1N1CCCCC1`, the Potency was 1.98 µM (active).

Take `CN(C)c1ccc(C=C2SC(=S)N(Cc3ccco3)C2=O)cc1`: the Potency was 3.53 µM (active). Take `Cc1ccc(N2C(=O)CS/C2=C(\C(Cl)=C(Cl)Cl)[N+](=O)[O-])cc1`: the max response was 1.1% (inactive). Consider `O=C(c1[nH]c(C(F)(F)F)nc1-c1ccccc1)N1CCN(c2cccc(C(F)(F)F)n2)CC1`, for which the Potency is 6.27 µM (active). Consider `Cc1cccc(-c2noc(-c3ccc(NCc4ccco4)c([N+](=O)[O-])c3)n2)c1`, for which the Potency was 20.6 µM (active). For `CN(C)c1ccc(/C=C/c2ccnc3ccc(I)cc23)cc1`, the Potency was 5.17 µM (active).

For the compound `COc1cccc(NC(=O)c2oc3ccc(S(=O)(=O)N4CCC5(CC4)OCCO5)cc3c2C)c1`, the Potency was 23.1 µM (active).

In the case of `COc1cccc(/C=N/n2c(C3CCCCC3)n[nH]c2=S)c1O`, the max response was 12.3% (inactive). For `Cc1cc(C)c(S(=O)(=O)Oc2ccccc2[N+](=O)[O-])c(C)c1`, the Potency was 3.53 µM (active). The same measure, in the same setting: for `Cn1c(=O)c2cc(NC(=O)NCc3ccccc3)ccc2n1C/C=C/c1ccccc1` the value was 15.8 µM (active). On to `N#C/C(=C\c1ccc(N2CCCCC2)o1)C(N)=O`, for which the Potency was 15.8 µM (active). `O=C(N/N=C/c1ccc2c(c1)OCO2)c1cc(-c2ccncc2)nc2ccccc12`: the Potency is 5.59 µM (active). For the compound `O=C1NC(c2ccccc2Br)=N/C1=C\c1ccco1`, the max response was -4.52% (inactive). The same measure, in the same setting: for `N#Cc1c(C(F)(F)F)cc(-c2cccs2)nc1SCC(=O)Nc1cccc(Cl)c1` the value was -23.7% (inactive).

With `COc1ccc(S(=O)(=O)NCc2ccccn2)cc1NC(=O)c1ccccc1`, the Potency was 15.8 µM (active). On to `Cc1ccc2nsnc2c1NC(=O)c1ccc(-c2cc(Cl)ccc2Cl)o1`, for which the Potency is 14 µM (active). Consider `COc1ccccc1CNC(=O)c1ccc2nc3[nH]c4ccccc4c3nc2c1`, for which the max response was 6.47% (inactive).

With `Nc1c(C(=O)C2CC2)sc2nc(-c3cccs3)cc(C(F)(F)F)c12`, the Potency is 0.461 µM (active). Turning to `CCCCCCc1cc2cc(-c3nnc(-c4ccccc4OC)o3)c(=O)oc2cc1O`, the Potency is 7.04 µM (active). With `N#Cc1cc2ccccc2nc1SCc1ccccn1`, the Potency was 23.1 µM (active). For `CC(=O)c1cccc(-c2ccnc3c2CC(C(=O)NCc2ccc(F)c(F)c2)O3)c1` (configuration not stated), the Potency is 2.8 µM (active). Turning to `CCOC(=O)c1c(Nc2ccc(Cl)cc2)sc(/C=C2\C=Nc3ccccc32)c1O`, the Potency was 20.6 µM (active). Take `CCOc1cc(C(=O)NN=C2CCCC2)cc(OCC)c1OCC`: the max response is -1.27% (inactive). Regarding `CCOC(=O)c1cc2n(c1N)-c1ccccc1C2=O`, the max response is -28.5% (inactive).

As for `Cc1ccc(-n2nc3c(SCCN4CCOCC4)nnc(C)c3c2C)cc1`, the max response was -27.8% (inactive).

Take `COC(=O)c1ccc(NC(=O)CC2Nc3cc(C)c(C)cc3NC2=O)cc1` (configuration not stated): the Potency was 20.6 µM (active). Same read-out and setting: under `CCOC(=O)C1C(=O)C=C(/C=C/c2ccc(N(C)C)cc2)CC1c1ccccc1` (configuration not stated) stands 4.61 µM (active). Consider `COc1cccc(C2=CC(c3cccs3)n3nnnc3N2)c1` (configuration not stated), for which the Potency is 2.8 µM (active). Still for that read-out and setting: for `N#Cc1c(C(F)(F)F)cc(-c2ccco2)nc1SCc1ccccn1` the value was 16.4 µM (active); for `COc1cccc(N2CC(O)=C(c3nc4ccccc4c(=O)[nH]3)C2=N)c1`, 2.23 µM (active).

Regarding `CCOC(=O)Nc1ccc2nc(-c3cscn3)[nH]c2c1`, the Potency was 8.86 µM (active). Regarding `CN(C)c1ccc(/C=N/NC(=O)c2cc(-c3ccc4c(c3)OCO4)n[nH]2)cc1`, the Potency was 12.5 µM (active). As to `Cc1ccc2nc(NS(=O)(=O)c3ccc(Cl)cc3)c(Nc3ccc(C(=O)O)cc3)nc2c1`, the max response was 2.4% (inactive). With `COC(=O)C1CCC(=O)N1C(c1ccc(OC)cc1)c1cc(OC)c(OC)c(OC)c1` (configuration not stated), the Potency was 0.559 µM (active). As to `Cc1cc(-c2ccccc2)c2c3c(c(-c4ccccc4)n2n1)c(=O)n(C)c(=O)n3C`, the max response was 9.15% (inactive). Take `C=C(/C=C/c1ccc(N(C)C)cc1)c1nc2ccccc2s1`: the Potency was 16.4 µM (active).

As for `CCCN1C(=O)S/C(=C/c2ccc(N3CCOCC3)o2)C1=O`, the max response was 50.5% (inactive). `COc1cc2c(cc1OC)CN(C(=O)/C=C/c1cccs1)CC2`: the Potency is 1.25 µM (active). Consider `Cc1cccc(NC(=O)/C=C/c2ccc([N+](=O)[O-])s2)c1`, for which the Potency was 14.6 µM (active).

Regarding `COc1ccc(-n2nnnc2-c2ccccc2)cc1`, the Potency was 3.14 µM (active). Consider `CCC(=O)Nc1nc2ccc(NC(=O)c3cc(OC)c(OC)c(OC)c3)cc2s1`, for which the max response was -0.685% (inactive). As to `CSc1nc(Sc2ccccc2Cl)c2ccccc2n1`, the max response is -6.36% (inactive). As to `Cc1ccc(S(=O)c2ccc([N+](=O)[O-])c3nonc23)cc1` (configuration not stated), the max response was 28.3% (inactive). As for `CN(C)c1ccc(/C=C/c2cc(N(C)C)nc3ccccc23)cc1`, the Potency was 6.51 µM (active). Consider `CC(O)CN(CC(C)O)c1ccc2c(c1)Cc1cc([N+](=O)[O-])ccc1-2` (configuration not stated), for which the Potency is 0.58 µM (active). In the case of `O=C(c1cc(-c2ccncc2)nc2ccccc12)N1CCN(c2ccccn2)CC1`, the Potency is 9.94 µM (active). Consider `CC(C)N1CCc2c(sc(NC(=O)c3ccc(S(=O)(=O)N4CCOCC4)cc3)c2C#N)C1`, for which the Potency was 8.2 µM (active).

For `Cn1ccnc1Sc1nc2ccccc2nc1NS(=O)(=O)c1ccccc1`, the max response is -7.62% (inactive). For `COc1ccc2c(c1)/C(=C\c1cccc(/C=C3/C(=O)Nc4ccc(OC)cc43)n1)C(=O)N2`, the max response was -72.2% (inactive).

In the case of `O=C(O)CSc1cc(NS(=O)(=O)c2cccc([N+](=O)[O-])c2)c2ccccc2c1O`, the max response was -17.9% (inactive). Turning to `CCN(CC)c1ccc(/C=C2\C(=N)N3N=C(CC(=O)N4CCOCC4)SC3=NC2=O)cc1`, the Potency is 1.58 µM (active). On to `COc1ccc(NC(=O)c2cc(-c3ccccc3OC)on2)cc1`, for which the Potency was 3.14 µM (active). For the compound `CCC(=O)NC(=S)Nc1cccc(Cl)c1N1CCCC1`, the max response is -18% (inactive). Regarding `COc1ccccc1C=CC(=O)C=Cc1ccccc1OC`, the Potency is 6.27 µM (active). In the case of `Cc1cc(N2CCN(C)CC2)ccc1NC(=O)c1c2c(nc3ccccc13)CCN(Cc1ccccc1)C2`, the max response was 4.5% (inactive).

In the case of `CCn1c(O)c(/C=N/N=C/c2ccc(OC)cc2)c2cc(C3=NNC(=O)CC3)ccc21`, the Potency is 13 µM (active). For `CCOc1cc(/C=C(\C#N)c2nc(-c3cccs3)c(NC(C)=O)s2)ccc1O`, the max response was 51.1% (inactive). With `Cc1ccc(/C=C2/NC(=O)N(Cc3ccccc3F)C2=O)s1`, the Potency was 8.2 µM (active). Regarding `Cc1ccc(C(=O)NCCn2c(N)c(C#N)c3nc4ccccc4nc32)cc1`, the Potency is 23.1 µM (active). Same read-out and setting: under `Nc1c(C(=O)c2ccccc2)sc2nsc(SCCN3CCCC3)c12` stands 14 µM (active); under `O=C1c2cccc3c(N4CCCCC4)ccc(c23)C(=O)N1CCO`, 14 µM (active).

On to `CCn1c(SCC(=O)c2c[nH]c3ccccc23)nnc1-c1cccs1`, for which the Potency is 18.4 µM (active). Regarding `COc1ccc2c(c1)c(/C=C/c1cc[n+](C)cc1)cn2C`, the Potency is 2.23 µM (active). Consider `COc1ccc(/C=N/NC(=O)c2cc3c(OC)ccc(OC)c3[nH]2)cc1O`, for which the Potency is 4.44 µM (active).

Regarding `Cc1cccc(C=Nc2ccccc2C(N)=O)c1`, the Potency was 9.94 µM (active). With `COc1cc(C(=O)N/N=C/c2ccccn2)cc(OC)c1OC`, the Potency is 12.5 µM (active). Consider `Cc1cc(/C=C2\SC(=S)N(C)C2=O)c(C)n1-c1ccc(O)cc1`, for which the Potency is 20.6 µM (active). In the case of `Cc1ccsc1/C=N\NC(=O)c1n[nH]c2c1CCC2`, the Potency was 7.04 µM (active). Regarding `CCCN1CCc2c(sc(NC(=O)c3ccc(S(=O)(=O)N(C)c4ccccc4)cc3)c2C(N)=O)C1`, the Potency is 14.6 µM (active). `O=C(OCC12CC3CC(CC(C3)C1)C2)c1ccc(NCc2cc(O)ccc2O)cc1`: the max response was 39.2% (inactive). Take `CCc1sc(-c2cc3ccc(O)cc3oc2=O)nc1-c1ccc(C)cc1`: the Potency is 2.59 µM (active). Turning to `Cc1ccc(NC2=C(Cl)C(=O)N(C3CCCCC3)C2=O)cc1`, the max response was 6.01% (inactive).

Turning to `COc1ccc(/C=c2\s/c(=C/C(=O)c3ccc(C)cc3)[nH]c2=O)c(OC)c1`, the Potency is 20.6 µM (active). Turning to `CNCC(O)Cn1c2c(c3ccccc31)CCCC2` (configuration not stated), the max response is 20.6% (inactive).

`CC(=O)N/N=C/c1cc(C(C)C)cc(/C=N/NC(C)=O)c1O`: the Potency was 18.4 µM (active).

For the origin of these results see PubChem BioAssay AID651813 (National Center for Advancing Translational Sciences (NCATS), 2012).
